From PubChem BioAssay AID2289 (National Center for Advancing Translational Sciences (NCATS), 2010)
The campaign covered roughly 340,000 compounds. About 3,300 (0.97%) were called active. Not shown: some 9% with an inconclusive outcome. The call rests on the fitted dose curve; in most records, active means well fitted inhibition curve with a large enough effect; inconclusive means small, poorly fitted or top-dose-only effect, or effect the other way; inactive means flat fitted curve, though single readings scatter. Some of the results follow.

Assay: qHTS Assay for Modulators of miRNAs and/or Inhibitors of miR-21; further: nearly all actives have a fitted effect of over 55% in size
Details: HeLa miR-21-FLuc reporter, luciferase luminescence, 48 h; actives lower the signal
In short: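 HeLa cells stably expressing CMV-driven firefly luciferase with a downstream miR-21 binding sequence, endogenously expressing miR-21, were treated with titrations (up to about 40uM final) for 48 hours at 37 degree Celsius. Luciferase luminescence was read after lysis.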
Potency means the concentration at half of the fitted maximal effect.

Potency, active:
Nc1c(Cl)cc2c(c1Oc1ccccc1)C(=O)c1ccccc1C2=O 4.14 µM, C/C(=N\Nc1nncc2ccccc12)c1cccc(OC(F)F)c1 0.414 µM, COCCNC(=O)c1cc2oc3ccccc3c2n1C 14.7 µM, N/C(=N\OC(=O)c1ccc2c(c1)OCO2)c1cccnc1 3.69 µM, C=CCOc1c(Br)cc(/C=N/Nc2ccc(C(=O)O)cc2)cc1OCC 2.93 µM, CCn1nc(C)c(/C=N/NC(=O)Cc2ccc(Cl)cc2)c1C 11.7 µM, Cc1cc(SCCOc2ccccc2)nc(N)n1 16.5 µM, Clc1ccc(COc2ccccc2-c2ccnc3ncnn23)cc1 13.1 µM, Cc1nc2ccccc2nc(C)c1=NOCc1ccc(C#N)cc1 11.7 µM, C/C(=N\NC(=O)c1ccoc1C)c1ccc(Br)s1 11.7 µM, COc1c(O)cc2oc(-c3ccc(O)c(O)c3)cc(=O)c2c1O 5.21 µM, COc1ccc(CN=C(C)c2c(C(F)(F)F)[nH]n(-c3nc4ccccc4s3)c2=O)cc1 7.36 µM, Nc1nc(Nc2ccc(Cl)cc2Cl)nc(C(F)(F)F)n1 6.56 µM, CCOC(=O)c1ccc(NC(=O)C(CC)Sc2nc3ncccc3o2)cc1 (configuration not stated) 4.65 µM, COc1ccccc1C1N=C(c2ccccc2C)NO1 (configuration not stated) 7.36 µM, N=C1C(c2nc3ccccc3[nH]2)=C(O)CN1c1ccc(F)cc1 14.7 µM, S=C(Nc1ccccc1)c1nc2ccccc2s1 2.07 µM, CC(C)CC(=O)Nc1ccc2nn(-c3ccccc3)nc2c1 0.656 µM, CCCCOC(=O)Nc1ccc2c(C)cc(=O)oc2c1 1.17 µM, Cc1nc2ccccc2nc1N/N=C/c1ccc(O)cc1 18.5 µM, Cc1cc(C)cc(Nc2ccc(C(=O)O)cc2N)c1 18.5 µM, c1ccc(Cc2nnc3sc(-c4ccc5c(c4)OCCO5)nn23)cc1 14.7 µM, O=C(O)c1cnn(-c2nc(-c3ccc(Cl)c(Cl)c3)cs2)c1C(F)(F)F 5.21 µM, Cc1nc(-c2ccccc2)sc1-c1nnc(C2CC2)o1 4.65 µM, Nc1cc(N)nc(SCCOc2ccccc2)n1 11.7 µM, COC(=O)c1ccc(NC(=S)Nc2ccccn2)cc1 2.07 µM, COc1ccccc1C(=O)Nc1nc2cc3c(cc2s1)OCO3 0.736 µM, CCCCNC(=S)Nc1ccc(-c2nc3ccc(C)cc3s2)cc1 0.826 µM, COc1ccc(OCCSc2nc(N)cc(N)n2)cc1 3.29 µM, CC(C)c1ccc(NC(=O)Cn2ncc3ccccc32)cc1 7.36 µM, COc1ccc(CNc2nc3ccccc3n2C)c(O)c1 1.17 µM, Cn1c(CSc2nc3ccccc3s2)nc2ccccc21 4.14 µM, O=C(Nc1ccc([N+](=O)[O-])cc1)c1ccccc1F 4.14 µM, N/C(=N\OC(=O)c1ccc(Cl)cc1)c1cccnc1 2.61 µM, Cc1ccc(N=c2sc(C)c(C)n2C)cc1 11.7 µM, COc1ccc(C(=O)NC(=S)NC2CCCCC2)cc1 7.36 µM, O=C(Nc1ccccc1O)c1cc2cc(Br)ccc2oc1=O 0.521 µM, c1ccc2sc(-c3ccncc3)nc2c1 6.56 µM, CC(C)c1ccc(NC(=O)COc2ccccc2)cc1 7.36 µM, Cc1nc2ccccc2nc(C)c1=NOCc1ccc(Cl)cc1Cl 16.5 µM, C[C@H](NS(=O)(=O)c1ccc(Cl)cc1)C(=O)OCC(=O)NC(=O)Nc1ccc2c(c1)OCCO2 13.1 µM, Cc1ccc(/C=N/NC(=S)N2CCOCC2)cc1 13.1 µM, O=C(Nc1ccc(-c2nc3cc(Cl)ccc3o2)cc1)C1CCCO1 (configuration not stated) 0.656 µM, O=c1/c(=C\c2ccc(F)cc2)sc2n1CCCN=2 1.85 µM, CCN1CCN(c2ncnc3c2cnn3-c2ccc(C)c(C)c2)CC1 1.65 µM, COc1cc(C)ccc1OCc1cc(C(=O)N(C)CCCN2CCOCC2)no1 6.56 µM, COc1cc2ccccc2cc1C(=O)Nc1ccc(C)cn1 0.656 µM, O=c1cccccc1NN=C1CCCCC1 11.7 µM, CCOc1ccc(N=C(/C(C(=O)C(=O)N2CCOCC2)=C(\O)c2ccccc2)c2ccccc2)cc1 3.69 µM, COc1ccc(-n2cnc3cc(N)ccc32)cc1 14.7 µM, C#Cc1cccc(NC(=O)CSc2nnc(-c3ccc(C(F)(F)F)cn3)o2)c1 4.14 µM, Fc1ccc(CSc2ccc(-c3ccco3)nn2)cc1 8.26 µM, O/N=C/c1ccc(OCc2ccccc2)c(Br)c1 3.69 µM, CC(=O)c1sc(N/N=C\c2ccc(N(C)C)cc2)nc1C 0.927 µM, Clc1ccc(SCc2cn3ccccc3n2)cc1 4.65 µM, Cc1ccnc(SCC(=O)N2CCc3ccccc32)n1 7.36 µM, N#Cc1nc(/C=C/c2ccccc2)oc1NCCCN1CCOCC1 10.4 µM, CCN(CC)S(=O)(=O)c1cc(C(=O)Oc2cccc(-c3cnc4ccccc4n3)c2)ccc1Br 1.85 µM, C/C(=N\NC(=O)c1ccccc1)c1ccc(N2CCCCC2)cc1 6.56 µM, NNCCc1ccccc1 14.7 µM, Cc1cc(C)c2c(N)c(C(=O)N/N=C/c3cccs3)sc2n1 1.47 µM, O=C1CCNc2ccc(-c3ccccc3)cc21 6.56 µM, O=C(Nc1cccc(F)c1)Nc1ccc2c(c1)CCC2 0.736 µM, CCOC(=O)c1c(C)[nH]c2cc(Br)c(O)cc12 16.5 µM, CCn1cnc2cc(NCc3ccc(Cl)cc3)ccc21 3.69 µM, CC1CCN(C(=O)Cn2nnc(-c3cccs3)n2)CC1 7.36 µM, Cc1nn(-c2ccccc2)c(Cl)c1/C=N/Nc1nc2ccccc2[nH]1 0.293 µM
